The text below walks through data of PubChem BioAssay.

Where “and” joins values, the source holds several entries; their conditions need not be identical. Equal values may be shown once. Records with an inconclusive call do not appear. Calls of active or inactive are those of the source. Unless noted, the limit is not given here; nearly all actives have AC50 up to about 26 µM.

Assay [1] is described as follows: stimulators of nuclear beta-catenin in C2C12, primary screen, imaging, WNT3A-conditioned medium, mouse C2C12, NPC library (AID 1117326; in the data active = nuclear beta-catenin stimulation mostly above about 4.2%, no sharp cut-off; inactive = mostly below about 10%; also: reference of the scale not given here). To be noted: stronger effect = higher value.
Assay [2] can be described thus: stimulators of insulin release from INS-1E, primary screen, cell-based, 5 mM glucose, NPC library (AID 1117329;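 active = compound raises insulin release from rat beta cells at 5 mM glucose, no numeric limit stated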; also: reference of the scale not given here). To be noted: rat INS-1E insulin secretion, at 10 µM, stronger effect = higher value.
Assay [3] in a line: growth inhibition of GSK3B-pretreated HCT116 cells – cell-based, CellTiter-Glo, 0.2 to 20 µM (AID 1117336;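 active = compounds lowering colon cancer cell viability after pretreatment blocking the GSK3B kinase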). The note with it: HCT116 viability after GSK3B inhibitor, at 20 µM, stronger effect = higher value. Background: ATP-based viability assays read luminescence as a measure of living cells.
Assay [4] in a line: inhibition of endothelial tube formation, primary screen, imaging, VEGF stimulated, CD31 staining, tube area, NPC library (AID 1117340;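 active = compound that reduces growth-factor-driven endothelial tube area in a mixed cell culture, no cutoff stated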). To be noted: VEGF-stimulated ADSC/ECFC co-culture, at 10 µM, stronger effect = higher value.
The nature of assay [5]: glucagon-like peptide 1 release enhancers, primary assay, NCI-H716 cell line, NPC library (AID 1117341;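 active = compound raises GLP1 secretion from the human gut endocrine cells, with no numeric limit stated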; also: reference of the scale not given here). The note with it: NCI-H716 cells, at 10 µM, stronger effect = higher value.
A short description of assay [6]: HCT116 colon cancer cell growth inhibition, primary screen, CellTiter-Glo luminescence, NPC library (AID 1117342;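 active = compounds that lower survival of HCT116 colon cancer cells in the luminescence readout, no numeric limit stated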). The note with it: at 20 µM (top of the series).
Assay [7] in a line: CellTiter-Glo luminescent readout of SW480 viability loss, NPC library primary (AID 1117343;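 active = compounds that lower viability of the colon cancer cells in the luminescence readout, with no numeric limit stated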). The note with it: CellTiter-Glo luminescence; at 20 µM (top of the series) unless noted.
Assay [8] in a line: decreased DLD-1 cellular survival, CellTiter-Glo luminescent readout, NPC compound collection, primary HTS (AID 1117346;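 active = compounds that lower survival of DLD-1 colon cancer cells in the luminescence readout, no cutoff given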). To be noted: DLD-1 viability, CellTiter-Glo luminescence; at 20 µM (top of the series).
A short description of assay [9]: growth inhibition of DIPG glioma cells, dose response, cell-based, SU-DIPG-XVII, MIPE5.0, CellTiter-Glo, qHTS (AID 1347060). The note with it: SU-DIPG-XVII viability, CellTiter-Glo ATP luminescence.
The nature of assay [10]: growth inhibition of DIPG glioma cells, dose response, cell-based, SU-DIPG-XIII, MIPE4.0, CellTiter-Glo, qHTS (AID 1347061; cut-off not given, nearly all actives have AC50 up to about 37 µM;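 also: cells exposed to compound for 48 hours before readout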). To be noted: SU-DIPG-XIII viability, CellTiter-Glo ATP luminescence.
Assay [11] can be described thus: growth inhibition of DIPG glioma cells, dose response, cell-based, JHH-DIPG-1, MIPE4.0, CellTiter-Glo, qHTS (AID 1347062; cut-off not given, nearly all actives have AC50 up to about 27 µM). The note with it: JHH-DIPG-1 viability, CellTiter-Glo ATP luminescence.
A short description of assay [12]: SU-DIPG-XXV glioma cell viability, MIPE5.0 library, qHTS (AID 1347068; cut-off not given, nearly all actives have IC50 up to about 30 µM). Background: Quantitative high-throughput screening tests each substance at several concentrations.
The nature of assay [13]: sensitizers of A549 cells to miR-34 induction, primary screen, imaging, A549 dox-inducible miR-34, nuclei and caspase counts (AID 1347080;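 active = compounds whose cell count with miR-34 switched on is under 0.7 times the count with it off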). To be noted: A549 miR-34 inducible, Hoechst nuclei count, 48 h.
The nature of assay [14]: viability rescue of complex I mutant cybrids, primary screen, cell-based, galactose medium, ATP luminescence (AID 1645843;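 active = z-score of at least 1.8 in each of two replicates, scored against plate mean and spread of sample wells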;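 also: positive z means more ATP and so rescue of galactose-driven cybrid death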). To be noted: complex I mutant cybrid cells, 72 h, stronger effect = higher value.
Assay [15] is described as follows: viability loss in pontine glioma line – cell-based, SU-DIPG-XXV, MIPE5.0, CellTiter-Glo, qHTS, dose response (AID 1347065).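 Also: cells exposed to compound for 48 hours before ATP readout.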 To be noted: CellTiter-Glo ATP luminescence.
Assay [16] is described as follows: survival rescue of mitochondrial mutant cells in low glucose, primary screen, MELAS cybrids, Rieske KO mouse fibroblasts, CellTiter-Glo (AID 1508586;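 active = mean z-score across replicates of 1.96 or higher in either the MELAS or the Rieske mutant cell line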;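 also: z relative to plate mean and SD of compound and empty wells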).
Assay [17] can be described thus: SU-DIPG-VI glioma cell viability, MIPE4.0 library, CellTiter-Glo luminescence, qHTS (AID 1347066; cut-off not given, nearly all actives have AC50 up to about 30 µM;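 also: cells exposed to compound for 48 hours before readout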). To be noted: CellTiter-Glo ATP luminescence.
The mark [18] stands for this setting: stronger effect = lower value, cell number ratio, induced over uninduced.
The mark [19] stands for this setting: measured here: relative caspase fold change +Dox/-Dox.
Where [20] appears, read: measured here: total cells with miR-34 induction, stronger effect = lower value.
Where [21] appears, read: measured here: total cells without miR-34 induction.
Where [22] appears, read: MELAS cybrid survival, CellTiter-Glo 48 h, stronger effect = higher value.
[23] abbreviates: Rieske KO mouse fibroblast survival, CellTiter-Glo 72 h.

`CC(C)(C)C(=O)Oc1ccc(S(=O)(=O)Nc2ccccc2C(=O)NCC(=O)O)cc1`: the nuclear beta-catenin stimulation in assay [1] (at 10 µM) was 0.7% (inactive); in assay [1] (stimulation, at 2 µM), 1.7%. The insulin secretion stimulation in [2] was 0% (inactive). Further, in assay [3], the viability decrease is 66% (active). Moreover, the tube area decrease in [4] is -2.9% (inactive). The GLP1 secretion stimulation in [5] was 0.3% (inactive). For the same compound, the inhibition of viability in assay [6] is 24.1% (inactive). Also, the results for the viability decrease (inhibition) in assay [7] and in assay [8] were 70% (active) and 3.4% (inactive), respectively. Also, the compound was classed as inactive in assay [9], in [10], in [11] and in assay [12]. For the same compound, the fold change in assay [13] (setting [18]) was 1.07 (inactive); in assay [13] (setting [19]), 1.11. For the same compound, the results for the cell count in assay [13] (setting [20]) and in assay [13] (setting [21]) were 10600 and 9900, respectively. Moreover, in assay [14], the z-score is 0.85 (inactive).
As for `CC(C(=O)O)c1ccc2c(c1)CC(=O)c1ccccc1S2` (stereo not given), the nuclear beta-catenin stimulation in assay [1] (at 10 µM) was -0.5% (inactive); in [1] (stimulation, at 2 µM), -1.2%. In addition, the insulin secretion stimulation in assay [2] was 5.5% (inactive). In addition, the viability decrease in assay [3] was -7.1% (inactive). In addition, the tube area decrease in [4] is 2.5% (inactive). Also, the GLP1 secretion stimulation in assay [5] was -2% (inactive). In addition, the inhibition of viability in [6] was -2.7% (inactive). In addition, the viability decrease (inhibition) in assay [7] was 21.1% (inactive); in assay [8] it was 7.9% (inactive). In addition, the compound was classed as inactive in [9], in assay [15] and in [12]. Also, the AC50 – broadly, the midpoint of the concentration-response curve, whichever way the signal moves – in assay [10] is 0.0059 µM (active). Moreover, the fold change is 0.901 (inactive) in [13] (setting [18]) and 0.594 in [13] (setting [19]). Further, the cell count amounted to 9750 in assay [13] (setting [20]) and 10800 in assay [13] (setting [21]). The z-score in assay [16] (setting [22]) was -0.314 (inactive); in [16] (setting [23]), 0.988.
`CN(C)C(=O)COC(=O)Cc1ccc(OC(=O)c2ccc(N=C(N)N)cc2)cc1`: the nuclear beta-catenin stimulation in assay [1] (at 10 µM) was 1.4% (inactive); in assay [1] (stimulation, at 2 µM), 0.4%. The insulin secretion stimulation in assay [2] is -0.35% (inactive). The viability decrease in [3] was 16.9% (inactive). The tube area decrease in assay [4] was -11.6% (inactive). Further, the GLP1 secretion stimulation in assay [5] was -0.7% (inactive). Further, in [6], the inhibition of viability was 13.5% (inactive). Besides, the viability decrease (inhibition) in assay [7] is -4.4% (inactive); in [8] it was 4.3% (inactive). Moreover, the outcome in [9], in assay [11], in [15] and in assay [12] was inactive. In addition, the fold change is 0.981 (inactive) in [13] (setting [18]) and 0.433 in assay [13] (setting [19]). Further, the cell count in assay [13] (setting [20]) amounted to 8560; in assay [13] (setting [21]), 8730. Also, the z-score is -0.283 (inactive) in assay [16] (setting [22]) and 0.0145 in assay [16] (setting [23]).
With `COCCCN1CCC(NC(=O)c2cc(Cl)c(N)c3c2OCC3)CC1`, the nuclear beta-catenin stimulation in [1] (at 10 µM) was 0.7% (inactive); in [1] (stimulation, at 2 µM), -2%. Besides, in assay [2], the insulin secretion stimulation was 1% (inactive). For the same compound, in [3], the viability decrease is -4.2% (inactive). Moreover, in assay [4], the tube area decrease is -8% (inactive). Moreover, in assay [5], the GLP1 secretion stimulation is 1.9% (inactive). Further, the inhibition of viability in assay [6] is 3.4% (inactive). The viability decrease (inhibition) in assay [7] is -13.9% (inactive); in assay [8], -4.2% (inactive). Also, the call in [9], in assay [11] and in assay [12] was inactive. Also, the AC50 in assay [17] is 23.5 µM (active). Further, the fold change is 0.972 (inactive) and 1.31 (inactive) in assay [13] (setting [18]); 0.687 and 0.593 in [13] (setting [19]). In addition, the cell count was 8080 and 7810 in assay [13] (setting [20]); 8300 and 5970 in assay [13] (setting [21]). The z-score in [16] (setting [22]) is -0.321 (inactive) and -0.32 (inactive); in assay [16] (setting [23]), -0.104 and -0.205.
`Cc1nnc(C(=O)NC(C)(C)c2nc(C(=O)NCc3ccc(F)cc3)c(O)c(=O)n2C)o1`: the nuclear beta-catenin stimulation in [1] (at 10 µM) was -0.2% (inactive); in assay [1] (stimulation, at 2 µM), 0.5%. The insulin secretion stimulation in assay [2] was 2.5% (inactive). The viability decrease in assay [3] is -5.9% (inactive). The tube area decrease in assay [4] was 13.9% (inactive). For the same compound, in assay [5], the GLP1 secretion stimulation was -0.3% (inactive). For the same compound, in assay [6], the inhibition of viability was 1% (inactive). For the same compound, the viability decrease (inhibition) in [7] was 31.6% (inactive); in [8], 6.7% (inactive). Besides, the outcome in assay [9], in [10], in assay [15], in [17] and in assay [12] was inactive. In addition, the results for the fold change in assay [13] (setting [18]) and in assay [13] (setting [19]) were 0.902 (inactive) and 1.04, respectively. Moreover, the cell count in assay [13] (setting [20]) is 7710; in assay [13] (setting [21]) it was 8560. Further, the z-score in assay [16] (setting [22]) is -0.159 (inactive); in assay [16] (setting [23]) it was -0.0651.
